PMC4336329 (PLoS ONE, 2015)
Among all 310,000 compounds or so, about 14,000 (4.5%) showed an effect of 50% or more. The effect is printed as a negative number. This is one part of a sample in which strong results are shown more often than they occur.

target: human ether-à-go-go-related gene (hERG) potassium channel (human, UniProt Q12809); assay: primary screen, population patch clamp on CHO cells stably expressing hERG; higher = less effect of the substance
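Also: peak tail current of the secondary pulse compared with the same well before compound.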

Chain of human ether-à-go-go-related gene (hERG) potassium channel (Q12809 whole entry, looked up): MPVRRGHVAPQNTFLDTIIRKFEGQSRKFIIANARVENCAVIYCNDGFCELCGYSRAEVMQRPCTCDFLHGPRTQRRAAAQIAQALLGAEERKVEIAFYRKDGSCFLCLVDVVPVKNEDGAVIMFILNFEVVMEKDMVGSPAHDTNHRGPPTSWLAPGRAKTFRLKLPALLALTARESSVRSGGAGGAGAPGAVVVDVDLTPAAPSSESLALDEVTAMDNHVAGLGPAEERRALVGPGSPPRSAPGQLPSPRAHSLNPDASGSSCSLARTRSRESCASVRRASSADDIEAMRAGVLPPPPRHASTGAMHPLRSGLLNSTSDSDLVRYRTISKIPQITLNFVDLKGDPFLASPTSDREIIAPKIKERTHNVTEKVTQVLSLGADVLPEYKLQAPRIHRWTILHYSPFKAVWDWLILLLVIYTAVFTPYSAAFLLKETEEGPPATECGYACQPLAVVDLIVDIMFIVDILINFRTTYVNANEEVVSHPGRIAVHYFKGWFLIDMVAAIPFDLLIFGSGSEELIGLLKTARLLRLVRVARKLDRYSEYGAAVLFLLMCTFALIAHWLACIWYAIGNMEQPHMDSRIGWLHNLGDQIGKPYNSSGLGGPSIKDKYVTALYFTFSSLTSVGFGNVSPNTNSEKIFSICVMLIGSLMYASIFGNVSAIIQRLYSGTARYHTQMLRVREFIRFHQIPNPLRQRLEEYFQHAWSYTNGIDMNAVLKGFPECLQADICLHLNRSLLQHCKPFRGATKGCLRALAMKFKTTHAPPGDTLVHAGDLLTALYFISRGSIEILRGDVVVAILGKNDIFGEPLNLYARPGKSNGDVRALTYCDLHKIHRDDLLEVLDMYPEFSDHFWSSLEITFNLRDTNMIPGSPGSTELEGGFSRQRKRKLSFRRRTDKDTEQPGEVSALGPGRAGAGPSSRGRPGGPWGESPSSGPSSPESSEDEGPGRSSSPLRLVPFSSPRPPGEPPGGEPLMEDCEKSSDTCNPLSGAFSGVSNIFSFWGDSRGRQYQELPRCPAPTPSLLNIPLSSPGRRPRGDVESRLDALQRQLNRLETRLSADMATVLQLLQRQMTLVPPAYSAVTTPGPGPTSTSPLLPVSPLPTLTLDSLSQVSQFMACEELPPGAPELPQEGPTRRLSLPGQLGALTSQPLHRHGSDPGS

SMILES	hERG current change (%, negative = inhibition) at 10uM [%]
COc1ccccc1NS(=O)(=O)c1ccc2oc(=S)[nH]c2c1	2.14
CCc1nc2c3cnn(-c4cc(Cl)ccc4C)c3ncn2n1	5.24
CCOC(=O)Cc1csc(NC(=O)C(NC(=O)C2CCC(C)CC2)C(C)C)n1 (stereo not drawn)	23.5
CC(Cc1ccccc1)NCC(=O)Nc1cc(N(C)C)nc2ccccc12.O=C(O)C(=O)O (stereo not drawn)	-77.1
CC(Oc1ccccc1)C(=O)N=C1SC2CS(=O)(=O)CC2N1Cc1ccc(F)cc1 (stereo not drawn)	-24.6
O=C(OCc1nnc(-c2ccc([N+](=O)[O-])cc2)o1)C1CCN(C(=O)c2ccc(F)cc2)CC1	-76
COCCCNC(=O)CSc1nc2ccc(N3CCOCC3)cc2c(=O)n1CCc1ccccc1	-59.8
COc1ccc(N2CCN(C(CNS(=O)(=O)c3cccs3)c3cccnc3)CC2)cc1 (stereo not drawn)	-72.5
O=C(CSc1nc(Nc2ccccc2)nc(N2CCOCC2)n1)Nc1ccc([N+](=O)[O-])cc1	9.65
Cl.ClCCN1C2=NCCCN2c2ccccc21	-26.4
COc1ccc(/C=N/NC(=O)c2ccc(O)cc2)cc1CN1CCCc2ccccc21	0.817
CCOCCCNC(=O)C1CCN(S(=O)(=O)c2ccc3nc4c(c(C(=O)O)c3c2)CCCCC4)CC1	49.4
Cc1cc(S(=O)(=O)NCc2ccco2)c(C)cc1Cl	14.1
CCNc1cc2n(c(=O)n1)CCc1cc(OC)c(OC)cc1-2	-19.5
C/C(=N\NC(=O)c1cccc(S(=O)(=O)N2CCCC2)c1)c1ccc(C)cc1	-50.4
O=C(CSc1ccc(Cl)cc1)N/N=C/c1ccc([N+](=O)[O-])o1	-12.5
Cc1[nH]nc2c1C(c1ccco1)C(C#N)=C(N)O2 (stereo not drawn)	18.4
COC(C(=O)Nc1ccnn1C1CCN(Cc2ccc(C)s2)CC1)c1ccccc1 (stereo not drawn)	-50.8
CC(C)(C)c1ccccc1NC(=O)CN1C(=O)NC2(CCCC2)C1=O	1.01
COCCn1c(SCC(=O)Nc2cccc(S(N)(=O)=O)c2)nc2cc(Cl)ccc2c1=O	-38.8
CN(C)c1nc(N(C)C)nc(N(C#N)CCCl)n1	8.89

SMILES	hERG current change (%, negative = inhibition) at 10uM [%]
Cc1ccc(S(=O)(=O)/C(C#N)=C/c2c(N3CC(C)OC(C)C3)nc3c(C)cccn3c2=O)cc1 (stereo not drawn)	-28.1
CC(=O)c1cccc(NC(=O)CCOc2ccccc2)c1	6.88
Cc1ccc2nc(CCl)[n+]([O-])c(-c3ccccc3)c2c1	1.16
COc1ccc(OC)c(C2NC(=O)NC(C)=C2C(=O)Nc2ccc(C)cc2)c1 (stereo not drawn)	5.98
O=C(CNC(=O)C1COc2ccccc2O1)N/N=C\c1ccccc1Cl (stereo not drawn)	4.64
COc1cc(CN2CCCC(CO)(Cc3ccccc3F)C2)ccc1O (stereo not drawn)	-22.5
CCN(CC(=O)Nc1c(F)cccc1F)C(=O)C1CC1	3.28
CCOc1cccc(N2C(=O)CC(N(CCc3ccc(OC)c(OC)c3)C(=O)CC)C2=O)c1 (stereo not drawn)	24.9
CC(C)c1nc(SCC(=O)N2CCCCCC2)c2c(=O)n(C)c(=O)n(C)c2n1	-11.2
COc1ccc(CN2CCN(C(=O)c3ccco3)CC2)cc1OCc1ccccc1	-51.2
O=C(CSc1ccc(-c2cccs2)nn1)NCc1ccccc1Cl	-28.7
CCN(CC(=O)NCc1cccs1)C(=O)c1ccc([N+](=O)[O-])o1	-33.8
COC(=O)c1ccc(C(=O)OC)c(NC(=O)CS(=O)(=O)Cc2ccccc2)c1	-53.2
CC(C)CC1Nc2ccc(C(=O)NCCCN3CCCCC3C)cc2NC1=O (stereo not drawn)	3.4
Cc1cc(Cl)ccc1C(=O)C1CCCN(C(=O)c2cnn(C(C)C)c2)C1 (stereo not drawn)	-17.7
CC(C)CNC(C(=O)Nc1ccc([N+](=O)[O-])cc1Br)c1ccccc1.O=C(O)C(=O)O (stereo not drawn)	-9.16
Cc1cc(C)cc(NC(=O)C(NCC2CCCO2)c2ccccc2)c1.O=C(O)C(=O)O (stereo not drawn)	-35.5
Cc1ccccc1OCC(=O)NNC(=O)C1CCN(c2ncnc3sc(C)c(C)c23)CC1	-19.3
Br.Cc1nc(-c2ccc(C(=O)O)cc2)cs1	7.39
Cc1ccc(NC(=O)N2CCC(C(=O)c3ccc(F)cc3)CC2)cc1	-3.84
C/C(=N\N1CCCCC1c1cccnc1)c1c(O)n(C2CCCCC2)c(=S)[nH]c1=O (stereo not drawn)	0.0734
